{"source": "PubChem BioAssay AID651599", "about": "(National Center for Advancing Translational Sciences (NCATS), 2012)", "note": "Results filed as inconclusive are left out. Values without a mark were called inactive. Activity calls are given as the source filed them. The call rests on the fitted dose curve; in most records, active means well fitted inhibition curve with a large enough effect; inconclusive means small, poorly fitted or top-dose-only effect; inactive means no such curve, though single readings can be large or run the other way. On the % scale 0 is the no-effect control and ±100 the full control effect; potency means the concentration at half of the fitted maximal effect."}
{"target": "Tumor susceptibility gene 101 protein (Homo sapiens) (UniProt Q99816)", "sequence (Q99816 whole entry, looked up, the tested form may be a part)": "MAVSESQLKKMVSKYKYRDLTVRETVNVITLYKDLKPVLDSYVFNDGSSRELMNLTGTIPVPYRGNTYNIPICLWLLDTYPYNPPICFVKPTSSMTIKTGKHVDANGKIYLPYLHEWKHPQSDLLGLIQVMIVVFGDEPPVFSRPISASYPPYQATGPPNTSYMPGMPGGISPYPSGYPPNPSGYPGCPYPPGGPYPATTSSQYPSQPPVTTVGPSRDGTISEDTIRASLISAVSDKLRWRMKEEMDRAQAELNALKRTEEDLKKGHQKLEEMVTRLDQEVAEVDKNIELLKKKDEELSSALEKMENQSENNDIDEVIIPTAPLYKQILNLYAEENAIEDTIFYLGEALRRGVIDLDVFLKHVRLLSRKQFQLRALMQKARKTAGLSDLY", "experiment": "qHTS Assay for Iinhibitors of HIV-1 Budding by Blocking the Interaction of PTAP/TSG101: Hit Validation in TR assay", "details": "Tsg101 binding domain + Texas Red-labeled PTAP peptide, fluorescence polarization, 20 min; series mostly up to 57.5 µM; activity change, negative = inhibition: at the top concentration", "procedure,_shortened": "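Texas Red-PTAP peptide (50 nM) binding to Tsg101 binding domain (10 uM), both final, in pH 7.5 HEPES buffer, read as polarization after 20 min at room temperature; compounds pinned before peptide addition.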", "units": {"activity change, negative = inhibition": "%"}}
{"smiles": "Cc1ccccc1C1CC(=O)Oc2cc(O)ccc21", "note": "(centres undefined)", "activity change, negative = inhibition": -17.9}
{"smiles": "CCN(CC)c1ccc(/C=c2\\sc3nc4ccccc4n3c2=O)c(O)c1", "activity change, negative = inhibition": -27}
{"smiles": "Cn1c(=O)c(Nc2ccc(O)cc2)c2c3c(cccc31)C(=O)c1ccccc1-2", "activity change, negative = inhibition": -2.4}
{"smiles": "O=C(Nc1nc2c(s1)CN(Cc1ccccc1)CC2)c1cccc(S(=O)(=O)N2CCc3ccccc32)c1", "activity change, negative = inhibition": 19.5}
{"smiles": "CCC1(c2ccccc2)NC(=O)N(CC(=O)Nc2ccc(OC)nc2)C1=O", "note": "(centres undefined)", "activity change, negative = inhibition": 6.88}
{"smiles": "Cn1c(=O)c(N)c2c3c(c(Br)ccc31)C(=O)c1ccccc1-2", "Potency": "18.3 µM (active)"}
{"smiles": "COc1cc(C2C=C(c3cccs3)Nc3ncnn32)cc(OC)c1OC", "note": "(centres undefined)", "activity change, negative = inhibition": -1.35}
{"smiles": "COC(=O)c1cc(N2CCN(C)CC2)nc2ccccc12", "activity change, negative = inhibition": -2.81}
{"smiles": "O=C1Nc2ccc(F)cc2C12Nc1ccccc1-c1nnc(SCc3ccccc3F)nc1O2", "note": "(centres undefined)", "activity change, negative = inhibition": 235}
{"smiles": "CC(C)CSC1=NSC2=NC(=O)/C(=C\\c3coc4ccccc4c3=O)C(=N)N12", "activity change, negative = inhibition": 34.4}
{"smiles": "CSc1c(C#N)c(N)nc2sc(C(=O)c3ccc(Cl)c(Cl)c3)c(N)c12", "activity change, negative = inhibition": 8.16}
{"smiles": "CCOC(=O)c1cc2n(c1N)-c1ccccc1C2=O", "activity change, negative = inhibition": 2.6}
{"smiles": "Cn1c(=O)c2nc3ccc(NC(=O)C(F)(F)F)cc3nc2n(C)c1=O", "activity change, negative = inhibition": -13.7}
{"smiles": "c1ccc2[nH]c3cc4ncnc4cc3nc2c1", "activity change, negative = inhibition": 18.6}
{"smiles": "CC1C2C(C)N(C)C(=O)N(C)C2N(C)C(=O)N1C", "note": "(centres undefined)", "activity change, negative = inhibition": -1.62}
{"smiles": "O=C1/C(=N\\S(=O)(=O)c2cccs2)C([n+]2cccc(Cc3ccccc3)c2)=C([O-])c2ccccc21", "activity change, negative = inhibition": 2.05}
{"smiles": "CCOC(=O)N1CCN(c2nc3ccccc3nc2C(C#N)S(=O)(=O)c2ccc(C)cc2)CC1", "note": "(centres undefined)", "activity change, negative = inhibition": 156}
{"smiles": "COc1ccc(-c2onc3ccc(Br)cc23)cc1", "activity change, negative = inhibition": 179}
{"smiles": "O=C1c2cccc3c(O)ccc(c23)C(=O)N1Cc1ccccc1", "activity change, negative = inhibition": 0.844}
{"smiles": "CC1C2C(c3ccccc3)N(C)C(=O)N(C)C2N(C)C(=O)N1C", "note": "(centres undefined)", "activity change, negative = inhibition": -10.7}
{"smiles": "Cc1c2ccccc2nc2c(F)c(NCCO)c(F)c(F)c12", "activity change, negative = inhibition": 11.2}
{"smiles": "O=C1/C(=C/c2cccc(F)c2)Oc2cc(O)ccc21", "activity change, negative = inhibition": -2.21}
{"smiles": "CCCCCn1nc(-c2ccccc2)c2nc3ccccc3nc21", "activity change, negative = inhibition": -25.3}
{"smiles": "Nc1c(C(=O)c2cccs2)sc2nsc(SCCN3CCCCC3)c12", "activity change, negative = inhibition": 11}
{"smiles": "Cn1c(=O)c2[nH]c(COc3ccccc3)nc2n(C)c1=O", "activity change, negative = inhibition": -23.7}
{"smiles": "COC(=O)c1c(NC(=O)CC2Nc3cc(C)c(C)cc3NC2=O)sc(C)c1C", "note": "(centres undefined)", "Potency": "2.91 µM (active)"}
{"smiles": "CCN(CC)S(=O)(=O)c1ccc(C(=O)/C=C/c2ccc(-c3ccc([N+](=O)[O-])cc3)o2)cc1", "activity change, negative = inhibition": 25.5}
{"smiles": "c1ccc(-c2cn3nc(-c4ccccc4)c(-c4ccccc4)nc3n2)cc1", "activity change, negative = inhibition": 46.9}
{"smiles": "CCN(CC)C1=CC2=CC(=C(C#N)C#N)CCC2CC1", "note": "(centres undefined)", "activity change, negative = inhibition": 5.9}
{"smiles": "O=c1[nH]c(-[n+]2ccccc2)c(/C=N/NC([S-])=Nc2ccccc2)s1", "activity change, negative = inhibition": 6.15}
{"smiles": "Cc1nc2nc(-c3cccs3)cn2nc1C", "activity change, negative = inhibition": 5.54}
{"smiles": "CCCCCCCCOc1ccc(C2OC34CCCCC3C(C#N)(C#N)C2(C#N)C(=N)O4)cc1", "note": "(centres undefined)", "activity change, negative = inhibition": -17.2}
{"smiles": "O=c1[nH]c2c(s1)C=Nc1ccccc1N2", "activity change, negative = inhibition": -16.5}
{"smiles": "CCC(=O)Oc1ccc2c(c1)O/C(=C\\c1ccco1)C2=O", "activity change, negative = inhibition": -3.58}
{"smiles": "CCN(CC)c1ccc2cc(-c3nc(-c4ccc(OC)cc4)cs3)c(=O)oc2c1", "activity change, negative = inhibition": 467}
{"smiles": "O=c1ccc2cc3c4c(c2o1)CCCN4CCC3", "activity change, negative = inhibition": -21.1}
{"smiles": "CCc1ccccc1N=Cc1c(C)c(C#N)c2[nH]c3ccccc3n2c1=O", "activity change, negative = inhibition": 22.2}
{"smiles": "Cn1nc(-c2ccccc2)c2nc3ccccc3nc21", "activity change, negative = inhibition": -0.814}
{"smiles": "CS(=O)(=O)Nc1nc2n(n1)C(c1ccccc1)C=C(c1ccc(Br)cc1)N2", "note": "(centres undefined)", "activity change, negative = inhibition": 13.1}
